This passage reports z-score results from PubChem BioAssay.

NADPH oxidase 5 (Homo sapiens), sequence (Q96PH1 whole entry, looked up): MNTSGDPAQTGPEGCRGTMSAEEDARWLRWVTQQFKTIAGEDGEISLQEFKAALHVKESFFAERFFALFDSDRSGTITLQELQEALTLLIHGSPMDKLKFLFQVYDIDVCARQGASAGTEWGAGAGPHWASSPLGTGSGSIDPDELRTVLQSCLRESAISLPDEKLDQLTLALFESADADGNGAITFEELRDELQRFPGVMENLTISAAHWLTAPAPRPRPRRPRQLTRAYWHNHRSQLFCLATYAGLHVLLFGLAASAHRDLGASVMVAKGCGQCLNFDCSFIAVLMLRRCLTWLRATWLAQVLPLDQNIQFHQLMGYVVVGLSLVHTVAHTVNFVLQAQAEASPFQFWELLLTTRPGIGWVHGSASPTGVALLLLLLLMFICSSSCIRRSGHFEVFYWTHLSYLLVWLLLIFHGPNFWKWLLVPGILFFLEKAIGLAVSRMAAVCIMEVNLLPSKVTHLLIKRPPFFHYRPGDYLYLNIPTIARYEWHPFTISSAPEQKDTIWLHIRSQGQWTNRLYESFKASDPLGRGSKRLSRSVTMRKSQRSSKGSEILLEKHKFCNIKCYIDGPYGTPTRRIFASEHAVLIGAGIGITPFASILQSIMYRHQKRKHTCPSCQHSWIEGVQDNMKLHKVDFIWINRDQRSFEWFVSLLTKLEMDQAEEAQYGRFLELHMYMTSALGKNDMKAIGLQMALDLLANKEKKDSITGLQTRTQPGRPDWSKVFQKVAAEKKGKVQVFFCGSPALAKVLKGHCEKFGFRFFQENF

The first test has as its target NADPH oxidase 5 (Homo sapiens) (UniProt Q96PH1). Put plainly: NOX5-dependent H2O2 signal modulators, primary screen, NOX inhibitor project, cell-based, HEK293-NOX5, Amplex Red fluorescence (AID 1161). Particulars: HEK293-NOX5, ionomycin, 45 min, higher = more signal.
The compound `COc1ccc([Si](C)(C)[C@H]2[C@H](CC(=O)N3Cc4ccccc4C[C@H]3CO)O[C@@]3(C(=O)N(Cc4cccc(N5C(=O)c6cccc7cccc5c67)c4)c4ccccc43)[C@@H]2C)cc1` came in with a z-score of -0.799. The same measure, in the same setting: the value for `CN1C(=O)C2C(C1=O)C1C=C(c3ccc(CO)cc3)C2C(c2cccs2)N1C` (stereo unspecified) was -0.45; that for `CC(C)CNC(=O)[C@@]1(C)c2ccccc2C(=O)N(Cc2cc(F)cc(C(F)(F)F)c2)[C@H]1c1ccc(CO)cc1` was -0.364; that for `COc1ccc([Si](C)(C)[C@H]2[C@H](CCO)O[C@@]3(C(=O)N(Cc4ccc(N5CCOC5=O)cc4)c4ccccc43)[C@@H]2C)cc1` was 0.908. In turn, `CCCC=C(CCC)[C@@H](NC(=O)c1ccco1)c1ccc(C(=O)OC)cc1` came in with a z-score of 1.99. Still for that read-out and setting: the value for `CO[C@H]1O[C@H](CO)[C@@H](OC(=O)Nc2ccc(C(F)(F)F)cc2)[C@H](OC(=O)Nc2ccccc2-c2ccccc2)[C@@H]1OC(=O)Nc1ccccc1-c1ccccc1` was -1.23. In turn, `CC[C@H](C)C(=O)O[C@H]1CC[C@]2(C)C3=C(CCC2C1(C)C)[C@]1(C)CC[C@H]([C@H](C)CCCC(C)C)[C@@]1(C)CC3` (stereo partly specified) displayed a z-score of -0.162. `COCCn1c(C(=O)N2CCCC2)cc2c1C[C@H]1CN(C(=O)c3ccccc3)[C@@](Cc3ccccc3)(C(=O)OC)[C@@H]21` gave a z-score of -3.94. For the compound `C[C@]1(C(=O)NCC(F)(F)F)c2ccccc2C(=O)N(Cc2ccc(OC(F)(F)F)cc2)[C@H]1c1ccc(CO)cc1`, the z-score was -1.45. On the same count and under the same terms, to `CN(C)CCCNC(=O)[C@@H]1c2ccccc2C(=O)N(C2Cc3ccccc3C2)[C@H]1c1ccc(CO)cc1` belongs 0.545; to `Cc1c(NC(=O)/C(C#N)=C/c2ccc(Cl)cc2)c(=O)n(-c2ccccc2)n1C`, 1.22; to `C=CCC(OC(C)=O)[C@@H]1[C@@H](N(Cc2ccc(-c3ccccc3)cc2)C(=O)c2cccc3ccccc23)c2cc(OCCCO)ccc2N1C(=O)c1ccc2ccccc2c1` (stereo partly specified), -4.29. Still for that read-out and setting: to `COCCOC(=O)N1C(=O)[C@@]2(c3ccccc31)[C@H](c1ccc(OCCO)cc1)N1[C@H](c3ccccc3)[C@H](c3ccccc3)OC(=O)[C@H]1[C@@H]2C(=O)N1CCN(c2ncccn2)CC1` belongs 0.618. On the same count and under the same terms, the value for `C=C(/C(=C/C[C@@H](OC(C)=O)c1ccccc1OCCO)c1cc(C(=O)OC)ccc1OC)C(C)C` was -1.43. Regarding `CCCC[C@H]1OB(O)C[C@H]2C1=C(COC)C[C@H]1C(=O)C=CC(=O)[C@H]12`, the z-score was -0.477. As to `COc1ccc(NC(=O)O[C@H]2[C@H](OC(=O)Nc3ccc4c(c3)OCO4)[C@H](OC(=O)Nc3ccc4c(c3)OCO4)[C@@H](OC)O[C@@H]2CO)cc1`, the z-score was -1.64. `C=CCN1C(=O)[C@]2(O[C@H](CCO)[C@@H]([Si](C)(C)c3ccc(OC)cc3)[C@@H]2C)c2ccccc21` returned a z-score of -1.23.

The compound `COC(=O)[C@]1(CO)N=C(c2ccc(OCCCO)cc2)O[C@@H]1c1ccccc1CN=[N+]=[N-]` yielded a z-score of 0.234. Turning to `COc1cccc(OC)c1C(=O)O[C@H]1[C@@H]2OC(=O)[C@H](Cc3cccc(Br)c3)C/C=C/C[C@@H](Cc3cccc(Br)c3)C(=O)O[C@H]2[C@@H](OC)O[C@@H]1CO`, the z-score was determined as 0.955. Take `COCCOC(=O)N1C(=O)[C@@]2(c3cc(C#CC4(O)CCCCCC4)ccc31)[C@H](C(=O)NC[C@H](O)c1ccccc1)[C@H]1C(=O)O[C@H](c3ccccc3)[C@H](c3ccccc3)N1[C@@H]2c1ccc(O)cc1`: the z-score was determined as 1.61. On the same count and under the same terms, the value for `O=C1C2C=CC(C(O)c3ccc([N+](=O)[O-])cc3)N(Nc3ccccc3)C2C(=O)N1c1ccccc1` (stereo unspecified) was -2.53; that for `C=C(CCCC)C(=O)CC[C@H](OC(C)=O)c1ccccc1OCCO` was -2.19. In the case of `C=C(COC)/C(=C/C[C@H](OC(=O)c1ccncc1)c1ccc(OCCO)cc1)c1cc(C(=O)OC)ccc1OC`, the z-score was -2.53. The same measure, in the same setting: the value for `COC(=O)[C@@]1(Cc2ccc(OC)cc2)[C@@H]2[C@@H](CC(=O)[C@H]2CC(=O)C(=O)N2CCCC2)CN1C(=O)c1ccccc1` was 0.26; that for `CCOC(=O)C[C@H]1[C@H](OC(=O)c2ccc(-c3ccccc3)cc2)[C@@H](NC(=O)CC(C)C)c2cc(OCCCO)ccc2N1C(=O)Cc1ccc(OC)cc1` was 2.11. In turn, `C=CCN1C(=O)[C@]2(O[C@H](CCn3cc([C@H](O)c4ccccc4)nn3)[C@@H]([Si](C)(C)c3ccc(OC)cc3)[C@@H]2C)c2cc(N3C(=O)c4cccc5cccc3c45)ccc21` showed a z-score of 0.797.

System in another test: not listed separately
In words: A549 cell viability effects, profiling panel, calcein-AM fluorescence, 48 h, basal (AID 1162). Further: test concentration not given here. Particulars: higher = more signal.
As for `CCCC[C@@H](O)C1=C(COC)Cn2c(=O)n(-c3ccccc3)c(=O)n2[C@H]1CO`, the z-score is 0.281. As to `CCN(CC)c1ccc(N2CC=CC34O[C@@H]5C=CCOC(=O)[C@@H]5[C@H]3C(=O)N(CCCO)[C@@H]4C2=O)cc1` (stereo partly specified), the z-score is -0.0867. On the same count and under the same terms, the value for `COCCOC(=O)N1C(=O)[C@@]2(c3cc(C#CCC(C(=O)OC)C(=O)OC)ccc31)[C@H](c1ccc(OCCO)cc1)N1[C@H](c3ccccc3)[C@H](c3ccccc3)OC(=O)[C@H]1[C@@H]2C(=O)N1CCCCCCC1` was 0.52. In the case of `CCOC(=O)C1=CC[C@@H](c2ccc(F)cc2)N(S(=O)(=O)c2ccc(C)cc2)[C@H]1c1ccc([N+](=O)[O-])cc1`, the z-score is -0.606. As to `COC(=O)c1c(CC[C@@H](CO)NC(=O)N[C@@H](Cc2ccccc2)Cn2cc(-c3cncn3C)nn2)oc(C(C)=O)c1C(=O)OC`, the z-score is -0.184. Still for that read-out and setting: the value for `O=C(NCCO)C1=C[C@H](Oc2ccccc2I)[C@@H](O)[C@H](NCc2ccc(F)cc2)C1` was 0.576. As to `CCCCN1CC=CC23O[C@@H]4/C=C\CCC(C)OC(=O)C4[C@H]2C(=O)N(C(C)CO)[C@@H]3C1=O` (stereo partly specified), the z-score was -0.425. Still for that read-out and setting: to `CC(C)C[C@@H]1NC(=O)C([C@@H](C)OCc2ccccc2)NC(=O)[C@@]23C(=O)N[C@@H](Cc4ccccc4)C2[C@H](C)[C@@]2(C)O[C@H]2C3/C=C/CC/C=C/CNC1=O` (stereo partly specified) belongs -0.638. In the case of `COCCOC(=O)N1C(=O)[C@@]2(c3cc(C#CCCO)ccc31)[C@H](C(=O)N1CCc3cc(OC)c(OC)cc3C1)[C@H]1C(=O)O[C@H](c3ccccc3)[C@H](c3ccccc3)N1[C@@H]2c1ccccc1OCCO`, the z-score was 0.373. As for `COc1ccc([Si](C)(C)[C@H]2[C@H](CC(=O)N3Cc4ccccc4C[C@H]3CO)O[C@@]3(C(=O)N(Cc4cccc(N5C(=O)c6cccc7cccc5c67)c4)c4ccccc43)[C@@H]2C)cc1`, the z-score was 0.653. Same read-out and setting: the value for `CN1C(=O)C2C(C1=O)C1C=C(c3ccc(CO)cc3)C2C(c2cccs2)N1C` (stereo unspecified) was -0.0148. Still for that read-out and setting: the value for `CC(C)CNC(=O)[C@@]1(C)c2ccccc2C(=O)N(Cc2cc(F)cc(C(F)(F)F)c2)[C@H]1c1ccc(CO)cc1` was -0.0148. On to `COc1ccc([Si](C)(C)[C@H]2[C@H](CCO)O[C@@]3(C(=O)N(Cc4ccc(N5CCOC5=O)cc4)c4ccccc43)[C@@H]2C)cc1`, for which the z-score was -0.108. Take `CCCC=C(CCC)[C@@H](NC(=O)c1ccco1)c1ccc(C(=O)OC)cc1`: the z-score is -4.29. Still for that read-out and setting: to `CO[C@H]1O[C@H](CO)[C@@H](OC(=O)Nc2ccc(C(F)(F)F)cc2)[C@H](OC(=O)Nc2ccccc2-c2ccccc2)[C@@H]1OC(=O)Nc1ccccc1-c1ccccc1` belongs -1.34; to `CC[C@H](C)C(=O)O[C@H]1CC[C@]2(C)C3=C(CCC2C1(C)C)[C@]1(C)CC[C@H]([C@H](C)CCCC(C)C)[C@@]1(C)CC3` (stereo partly specified), 1.18.

`COCCn1c(C(=O)N2CCCC2)cc2c1C[C@H]1CN(C(=O)c3ccccc3)[C@@](Cc3ccccc3)(C(=O)OC)[C@@H]21`: the z-score is -1.94.

Consider `C[C@]1(C(=O)NCC(F)(F)F)c2ccccc2C(=O)N(Cc2ccc(OC(F)(F)F)cc2)[C@H]1c1ccc(CO)cc1`, for which the z-score was 0.377. As for `CN(C)CCCNC(=O)[C@@H]1c2ccccc2C(=O)N(C2Cc3ccccc3C2)[C@H]1c1ccc(CO)cc1`, the z-score was 1.61. Still for that read-out and setting: the value for `Cc1c(NC(=O)/C(C#N)=C/c2ccc(Cl)cc2)c(=O)n(-c2ccccc2)n1C` was 1.48.

For `C=CCC(OC(C)=O)[C@@H]1[C@@H](N(Cc2ccc(-c3ccccc3)cc2)C(=O)c2cccc3ccccc23)c2cc(OCCCO)ccc2N1C(=O)c1ccc2ccccc2c1` (stereo partly specified), the z-score was 0.197. For the compound `COCCOC(=O)N1C(=O)[C@@]2(c3ccccc31)[C@H](c1ccc(OCCO)cc1)N1[C@H](c3ccccc3)[C@H](c3ccccc3)OC(=O)[C@H]1[C@@H]2C(=O)N1CCN(c2ncccn2)CC1`, the z-score was -0.158. In the case of `C=C(/C(=C/C[C@@H](OC(C)=O)c1ccccc1OCCO)c1cc(C(=O)OC)ccc1OC)C(C)C`, the z-score was 0.793.

As for `CCCC[C@H]1OB(O)C[C@H]2C1=C(COC)C[C@H]1C(=O)C=CC(=O)[C@H]12`, the z-score is 0.2. On the same count and under the same terms, the value for `COc1ccc(NC(=O)O[C@H]2[C@H](OC(=O)Nc3ccc4c(c3)OCO4)[C@H](OC(=O)Nc3ccc4c(c3)OCO4)[C@@H](OC)O[C@@H]2CO)cc1` was -0.798; that for `C=CCN1C(=O)[C@]2(O[C@H](CCO)[C@@H]([Si](C)(C)c3ccc(OC)cc3)[C@@H]2C)c2ccccc21` was -3.94; that for `COC(=O)[C@]1(CO)N=C(c2ccc(OCCCO)cc2)O[C@@H]1c1ccccc1CN=[N+]=[N-]` was 0.0394. The same measure, in the same setting: to `COc1cccc(OC)c1C(=O)O[C@H]1[C@@H]2OC(=O)[C@H](Cc3cccc(Br)c3)C/C=C/C[C@@H](Cc3cccc(Br)c3)C(=O)O[C@H]2[C@@H](OC)O[C@@H]1CO` belongs -0.144. As to `COCCOC(=O)N1C(=O)[C@@]2(c3cc(C#CC4(O)CCCCCC4)ccc31)[C@H](C(=O)NC[C@H](O)c1ccccc1)[C@H]1C(=O)O[C@H](c3ccccc3)[C@H](c3ccccc3)N1[C@@H]2c1ccc(O)cc1`, the z-score is 0.188. With `O=C1C2C=CC(C(O)c3ccc([N+](=O)[O-])cc3)N(Nc3ccccc3)C2C(=O)N1c1ccccc1` (stereo unspecified), the z-score is -0.121.

As for `C=C(CCCC)C(=O)CC[C@H](OC(C)=O)c1ccccc1OCCO`, the z-score is -0.655. For the compound `C=C(COC)/C(=C/C[C@H](OC(=O)c1ccncc1)c1ccc(OCCO)cc1)c1cc(C(=O)OC)ccc1OC`, the z-score was -0.313. Same read-out and setting: the value for `COC(=O)[C@@]1(Cc2ccc(OC)cc2)[C@@H]2[C@@H](CC(=O)[C@H]2CC(=O)C(=O)N2CCCC2)CN1C(=O)c1ccccc1` was -0.515; that for `CCOC(=O)C[C@H]1[C@H](OC(=O)c2ccc(-c3ccccc3)cc2)[C@@H](NC(=O)CC(C)C)c2cc(OCCCO)ccc2N1C(=O)Cc1ccc(OC)cc1` was -0.39; that for `C=CCN1C(=O)[C@]2(O[C@H](CCn3cc([C@H](O)c4ccccc4)nn3)[C@@H]([Si](C)(C)c3ccc(OC)cc3)[C@@H]2C)c2cc(N3C(=O)c4cccc5cccc3c45)ccc21` was -0.133.
